The results in this text go back to PubChem BioAssay (NCATS).

Inconclusive results are not listed. A call without a number means that no potency is given here. The source holds several records for some structures; these can differ, active in one and inactive in another. Calls of active or inactive are those of the source. Calls come from the whole dose curve; as a rule, active = well fitted inhibition curve with a large enough effect; inconclusive = small, poorly fitted or top-dose-only effect; inactive = no such curve, though single readings can be large or run the other way.
Potency is the fitted concentration of half-maximal effect.

The assay is described as follows: NS1 protein of Zika virus - qHTS assay to identify small molecule inhibitors in human HEK 293 cells (AID 1347053). Note: nearly all actives have a fitted effect of over 55% in size. Particulars: HEK293 ZIKV MR766 infection, NS1 TR-FRET, 24 h; series mostly up to 46.1 µM. The source says: National Center for Advancing Translational Sciences [NCATS]
Johns Hopkins University School of Medicine
The non-structural 1 (NS1) protein of zika virus is known to associate with the viral replication complex. This cell-based TR-FRET ZIKV NS-1 assay measures the increased NS-1 protein in human HEK 293 cells after a 24-hour Zika virus infection by a TR-FRET assay readout. A decrease in the Time-resolved fluorescence energy transfer (TR-FRET) signal in this assay by small molecule treatment indicates an inhibitory effect of the small molecule on the expression of Zika virus NS1 correlating with Zika virus replication.
HEK 293 cells were cultured in EMEM (ATCC, Cat. # 30-2003) medium with 10% fetal bovine serum (GE healthcare Life Sciences, Cat. # SH30071.03), and 1% Pen/Strep (Gibco, Cat. # 15140-122). Cells were seeded in the assay plate and incubated at 37 C with 5% CO2 for 20 hours. Compounds were added to cells and incubated for one hour before addition of ZIKV MR766 strain solution to cells (MOI = 0.5). After an incubation at 37 C for 24 hours, the reagent mixture of TR-FRET ZIKV NS1 assay using two anti-ZIKV NS1 antibodies was added to assay plates. The TR-FRET signals in assay plates were measured using an Envision plate reader (PerkinElmer). Data were normalized by using the cell-containing wells without ZIKV as a negative control (0% NS-1) and wells containing ZIKV infected cells as a positive control (100% NS-1 level).
A general note: In qHTS, concentration-response curves come from the screen itself.
Take `COc1ccc(N(C(=O)Oc2c(C)cccc2C)c2ccnc(Nc3ccc(N4CCN(C)CC4)cc3)n2)c(OC)c1`: the Potency result is “inactive”. The result for `Nc1ccc(N=Nc2ccccc2)cc1` reads “inactive”; that for `C=CC(=O)NCNC(=O)C=C`, “inactive”; that for `Clc1cnc(Oc2ccc(Oc3ncc(Cl)cc3Cl)cc2)c(Cl)c1`, “inactive”. Then `CC[C@@]1(O)C(=O)OCc2c1cc1n(c2=O)Cc2cc3ccccc3nc2-1`, with 11.8 nM (active) and inactive; and `CN(C)[C@@H]1C(=O)C(C(N)=O)=C(O)[C@@]2(O)C(=O)C3=C(O)c4c(O)cccc4[C@@](C)(O)[C@H]3[C@H](O)[C@@H]12`, with “inactive”; and `CC(C)(O)C=CC(=O)[C@](C)(O)[C@H]1[C@H](O)C[C@]2(C)[C@@H]3CC=C4[C@@H](C=C(O)C(=O)C4(C)C)[C@]3(C)C(=O)C[C@@]12C`, with 3.32 µM (active). `O=C(O)Cc1cnc[nH]1`: the Potency entry was “inactive”. Consider `CCc1c(C(=O)C(N)=O)c2c(OCC(=O)O)cccc2n1Cc1ccccc1`, for which the Potency result is “inactive”. The result for `Nc1c(Cl)c(Cl)c(Cl)c(Cl)c1Cl` reads “inactive”. The result for `O=C(O)CCCOc1ccc(Cl)cc1Cl` reads “inactive”; that for `C1=C2CCCN[C@H]2[C@@H]2C[C@H]1[C@@H]1CCCCN1C2`, “inactive”; that for `O=C(Cc1ccc(Cl)c(Cl)c1)N1CCCCC1CN1CCCC1` (stereo not given), “inactive”. The result for `CN1CCN(c2ccc([N+](=O)[O-])c3no[n+]([O-])c23)CC1` reads “inactive”; that for `COc1ccc(C(=O)c2c(C)n(CCN3CCOCC3)c3cc(I)ccc23)cc1`, “inactive”. As for `COc1ccc(C(c2ccc(OC)cc2)C(Cl)(Cl)Cl)cc1`, the Potency result is “inactive”. Consider `CCCCCC[C@H]1C(=O)O[C@H](C)[C@H](NC(=O)c2cccc(NC=O)c2O)C(=O)O[C@@H](C)[C@@H]1OC(=O)CC(C)C`, for which the Potency was 2.96 µM (active).

Consider `C[C@]12CC[C@@H]3[C@@H](CCC4=CC(=O)CC[C@@H]43)[C@@H]1CC[C@@H]2OC(=O)CCc1ccccc1`, for which the Potency entry was “inactive”. Regarding `OCCCBr`, the Potency result is “inactive”. Consider `Oc1ccc2c3c1O[C@H]1c4[nH]c5c(c4C[C@@]4(O)[C@@H](C2)N(CC2CC2)CC[C@]314)C[C@@]1(O)[C@H]2Cc3ccc(O)c4c3[C@@]1(CCN2CC1CC1)[C@H]5O4`, for which the Potency entry was “inactive”. With `O=C(N[C@H]1CN2CCC1CC2)c1ccc(Cl)cc1`, the Potency result was “inactive”. With `O=C(O)c1cc(Oc2ccc(C(F)(F)F)cc2Cl)ccc1[N+](=O)[O-]`, the Potency result is “inactive”. On to `NC1=NC(=O)N2CC12` (stereo not given), for which the Potency result is “inactive”. In the case of `C[C@@H]1[C@H](O)[C@@H](C)C=CC=CCCC=CC=CC=CC=C[C@H](O[C@H]2O[C@@H](C)[C@H](O)[C@@H](N)[C@@H]2O)CC2O[C@](O)(C[C@@H](O)[C@H](O)CC[C@@H](O)C[C@@H](O)C[C@@H](O)CC(=O)O[C@H]1C)C[C@H](O)[C@H]2C(=O)O`, the Potency entry is “inactive”. The result for `c1ccc(CCCN2CCN(CCOC(c3ccccc3)c3ccccc3)CC2)cc1` reads “inactive”; that for `CC(C)(O)C(=O)Nc1ccc([N+](=O)[O-])c(C(F)(F)F)c1`, “inactive”; that for `ClC1=C(Cl)[C@]2(Cl)[C@@H]3[C@@H]4C[C@@H]([C@H]5O[C@@H]45)[C@@H]3[C@@]1(Cl)C2(Cl)Cl`, “inactive”.

In the case of `COc1cc(C(O)CN)ccc1O` (stereo not given), the Potency result was “inactive”. The result for `CO[C@H]1CCC(O[C@H]2C[C@H]([C@]3(C)CC[C@]4(C[C@H](O)[C@@H](C)[C@@H]([C@@H](C)C=C(C)C(=O)[C@H](C)C[C@H](C)C(=O)O)O4)O3)O[C@]3(O[C@@H]([C@H]4O[C@@](O)(CO)[C@H](C)C[C@H]4C)C[C@H]3C)[C@H]2C)O[C@H]1C` (stereo not given in full) reads 0.743 µM (active); that for `CC(O)CN1CCN(CC(=O)[O-])CCN(CC(=O)[O-])CCN(CC(=O)[O-])CC1.[Gd+3]` (stereo not given), “inactive”; that for `CC[C@H]1C=CC=CC[C@@H](C)[C@H](O)[C@@](C)(O)C(=O)[C@@H](C)[C@H](O)[C@@H](C)C(=O)[C@@H](C)[C@H](O)[C@@H](C)C=CC(=O)O[C@@H]2[C@@H](C)[C@H](CC1)O[C@]1(CC[C@H](C)[C@H](C[C@@H](C)O)O1)[C@H]2C`, 18.7 µM (active). On to `Nc1ccc(Cl)cc1`, for which the Potency result is “inactive”. Consider `CNCCc1ccc(O)c(O)c1`, for which the Potency result is “inactive”. For the molecule `C[C@@H]1O[C@@H](O[C@@H]2C=C3CC[C@@H]4[C@@H](CC[C@]5(C)[C@H](c6ccc(=O)oc6)CC[C@@]45O)[C@@]3(C)CC2)[C@H](O)[C@H](O)[C@H]1O`, the Potency is 0.0118 µM (active).

Take `Nc1ccc([N+](=O)[O-])cc1`: the Potency result was “inactive”. For the molecule `COC1=CC(C)=C[C@@H](C)[C@@H](O)[C@@H](C)CC(C)=CC=C[C@H](OC)[C@H]([C@@H](C)[C@@H](O)[C@H](C)[C@@]2(O)C[C@@H](O)[C@H](C)[C@@H](C(C)C)O2)OC1=O`, the Potency is 0.0012 µM (active).

In the case of `CCN1CCN(C(=O)Cc2ccc(Nc3ncc(F)c(Nc4ccc(C(=O)Nc5ccccc5Cl)cc4)n3)cc2)CC1`, the Potency was 11.8 µM (active). As for `C[C@]12CC[C@H]3[C@@H](CCC4=CC(=O)CC[C@@]43C)[C@H]1CC[C@H]2O`, the Potency result was “inactive”. Consider `c1cc2c(cc1[C@H]1OC[C@H]3[C@H]1CO[C@H]3c1ccc3c(c1)OCO3)OCO2`, for which the Potency entry is “inactive”. As to `C[N+]1(C)C2CCC1CC(OC(=O)C(CO)c1ccccc1)C2` (stereo not given), the Potency result was “inactive”.
